# Source: article PMC7862700, “An all-to-all approach to the identification of sequence-specific readers for epigenetic DNA modifications on cytosine”
# Legend:
# Assay in all cases: DAPPL (digital affinity profiling via proximity ligation, sequencing); 10 mM Tris-HCl pH 7.5, 50 mM NaCl, 1 mM DTT, 4% glycerol, room temperature, 30 min; GST-TFs on glutathione beads, 16-mer random dsDNA library, 0.1% formaldehyde crosslink after washing; high values mean tight binding
# [1] = target: T1, FLI1 (Homo sapiens, UniProt Q01543 1-452); details: protein: recombinant; tags: N-terminal GST; dsDNA, one strand shown
# T1 sequence: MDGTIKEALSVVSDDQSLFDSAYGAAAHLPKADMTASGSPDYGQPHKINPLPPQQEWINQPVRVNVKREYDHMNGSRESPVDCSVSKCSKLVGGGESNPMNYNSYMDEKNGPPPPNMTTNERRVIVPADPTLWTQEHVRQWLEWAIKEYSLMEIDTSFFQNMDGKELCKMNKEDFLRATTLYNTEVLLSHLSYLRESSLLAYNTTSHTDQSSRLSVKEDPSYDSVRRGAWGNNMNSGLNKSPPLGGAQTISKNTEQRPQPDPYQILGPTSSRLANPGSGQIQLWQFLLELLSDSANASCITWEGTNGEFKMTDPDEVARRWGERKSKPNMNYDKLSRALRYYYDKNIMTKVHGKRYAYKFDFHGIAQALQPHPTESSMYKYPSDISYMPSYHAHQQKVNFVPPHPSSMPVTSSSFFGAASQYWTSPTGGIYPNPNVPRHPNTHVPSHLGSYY
# In short: (§1)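 Human transcription factors carrying a GST fusion were produced in yeast, bound to glutathione beads, tagged with DNA barcodes and pooled together with a tag-only sample. Each pool was held with 200 nmole of a random double-stranded 16-mer DNA library in Tris/NaCl/DTT/glycerol buffer for 30 min at room temperature, then washed, crosslinked in 0.1% formaldehyde, proximity-ligated with BsaI/T4 ligase (1 h, 37 °C), PCR-amplified and sequenced on an Illumina NextSeq500. Binding signal is the read frequency of each hexamer for a given factor divided by its frequency in the tag-only sample.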
# [2] = target: T2, ELK1 (Homo sapiens, UniProt P19419 1-428); details: protein: recombinant; tags: N-terminal GST; dsDNA, one strand shown
# T2 sequence: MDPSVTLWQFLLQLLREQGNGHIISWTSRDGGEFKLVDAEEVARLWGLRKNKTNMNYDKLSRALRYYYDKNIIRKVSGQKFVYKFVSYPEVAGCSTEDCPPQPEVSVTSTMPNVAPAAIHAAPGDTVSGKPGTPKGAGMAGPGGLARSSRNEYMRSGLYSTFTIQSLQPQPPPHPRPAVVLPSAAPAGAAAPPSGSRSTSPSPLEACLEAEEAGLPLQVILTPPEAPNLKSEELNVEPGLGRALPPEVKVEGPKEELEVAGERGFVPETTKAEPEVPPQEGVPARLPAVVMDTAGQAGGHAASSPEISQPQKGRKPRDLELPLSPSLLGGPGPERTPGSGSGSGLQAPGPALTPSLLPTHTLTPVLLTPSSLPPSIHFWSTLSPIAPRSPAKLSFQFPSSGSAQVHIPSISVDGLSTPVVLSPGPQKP
# In short: as §1
# [3] = target: T3, GABPA (Homo sapiens, UniProt Q06546 1-454); details: protein: recombinant; tags: N-terminal GST; dsDNA, one strand shown
# T3 sequence: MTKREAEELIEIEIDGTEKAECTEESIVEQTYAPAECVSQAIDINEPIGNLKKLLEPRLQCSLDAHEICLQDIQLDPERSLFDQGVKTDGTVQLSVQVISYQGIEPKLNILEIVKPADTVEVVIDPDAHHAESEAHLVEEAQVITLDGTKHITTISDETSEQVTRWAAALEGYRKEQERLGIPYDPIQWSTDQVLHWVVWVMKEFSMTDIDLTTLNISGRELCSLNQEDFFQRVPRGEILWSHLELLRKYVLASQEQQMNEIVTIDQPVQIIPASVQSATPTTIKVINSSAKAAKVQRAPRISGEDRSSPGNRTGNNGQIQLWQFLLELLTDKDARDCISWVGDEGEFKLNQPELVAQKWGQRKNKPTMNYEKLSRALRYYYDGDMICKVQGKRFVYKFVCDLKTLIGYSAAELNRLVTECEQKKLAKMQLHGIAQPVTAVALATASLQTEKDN
# In short: as §1
# [4] = target: SPIB (Homo sapiens, UniProt Q01892 1-262); details: protein: recombinant; tags: N-terminal GST; dsDNA, one strand shown
# SPIB, sequence (Q01892 whole entry): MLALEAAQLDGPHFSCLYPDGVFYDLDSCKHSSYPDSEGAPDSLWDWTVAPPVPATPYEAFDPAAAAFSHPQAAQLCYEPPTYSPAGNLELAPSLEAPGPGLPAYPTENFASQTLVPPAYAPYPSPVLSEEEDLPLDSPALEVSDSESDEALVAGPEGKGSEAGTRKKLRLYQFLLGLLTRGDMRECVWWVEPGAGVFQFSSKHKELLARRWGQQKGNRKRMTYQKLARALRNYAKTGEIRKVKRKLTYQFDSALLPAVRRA
# In short: as §1
# [5] = target: T4, ELK3 (Homo sapiens, UniProt P41970 1-407); details: protein: recombinant; tags: N-terminal GST; dsDNA, one strand shown
# T4 sequence: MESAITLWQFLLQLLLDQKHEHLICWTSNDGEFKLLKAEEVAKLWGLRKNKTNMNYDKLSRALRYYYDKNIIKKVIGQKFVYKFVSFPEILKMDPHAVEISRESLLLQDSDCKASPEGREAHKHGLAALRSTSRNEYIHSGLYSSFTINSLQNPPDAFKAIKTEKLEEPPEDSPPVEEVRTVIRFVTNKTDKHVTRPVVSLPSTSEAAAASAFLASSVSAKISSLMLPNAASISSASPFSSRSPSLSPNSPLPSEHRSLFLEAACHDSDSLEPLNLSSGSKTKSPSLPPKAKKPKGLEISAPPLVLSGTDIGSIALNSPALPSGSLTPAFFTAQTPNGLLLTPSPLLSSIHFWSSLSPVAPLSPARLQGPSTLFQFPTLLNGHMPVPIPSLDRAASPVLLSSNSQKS
# In short: as §1
# [6] = target: T5, ELK4 (Homo sapiens, UniProt P28324-2 1-405); details: protein: recombinant; tags: N-terminal GST; dsDNA, one strand shown
# T5 sequence: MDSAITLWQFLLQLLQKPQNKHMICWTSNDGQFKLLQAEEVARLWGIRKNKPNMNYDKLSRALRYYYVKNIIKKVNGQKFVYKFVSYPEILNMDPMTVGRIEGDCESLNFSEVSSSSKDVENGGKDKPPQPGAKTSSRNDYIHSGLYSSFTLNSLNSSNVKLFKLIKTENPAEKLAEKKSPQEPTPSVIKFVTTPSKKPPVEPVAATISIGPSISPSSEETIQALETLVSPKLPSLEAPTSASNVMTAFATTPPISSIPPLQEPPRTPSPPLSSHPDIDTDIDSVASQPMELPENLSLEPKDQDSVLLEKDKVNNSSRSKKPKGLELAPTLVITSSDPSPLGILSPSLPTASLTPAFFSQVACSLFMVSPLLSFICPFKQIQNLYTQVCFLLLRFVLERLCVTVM
# In short: as §1
# [7] = target: T6, ETV2 (Homo sapiens, UniProt O00321 1-342); details: protein: recombinant; tags: N-terminal GST; dsDNA, one strand shown
# T6 sequence: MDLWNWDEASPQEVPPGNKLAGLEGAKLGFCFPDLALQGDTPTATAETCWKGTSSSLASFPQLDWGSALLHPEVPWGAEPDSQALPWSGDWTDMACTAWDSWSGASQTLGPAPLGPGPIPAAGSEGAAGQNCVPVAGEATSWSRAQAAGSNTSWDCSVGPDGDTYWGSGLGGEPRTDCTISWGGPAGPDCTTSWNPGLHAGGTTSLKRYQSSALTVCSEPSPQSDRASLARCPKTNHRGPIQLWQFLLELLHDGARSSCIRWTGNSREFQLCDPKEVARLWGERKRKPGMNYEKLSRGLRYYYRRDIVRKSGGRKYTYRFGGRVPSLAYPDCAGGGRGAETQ
# In short: as §1
# [8] = target: ETV1 (Homo sapiens, UniProt P50549 1-477); details: protein: recombinant; tags: N-terminal GST; dsDNA, one strand shown
# ETV1, sequence (P50549 whole entry): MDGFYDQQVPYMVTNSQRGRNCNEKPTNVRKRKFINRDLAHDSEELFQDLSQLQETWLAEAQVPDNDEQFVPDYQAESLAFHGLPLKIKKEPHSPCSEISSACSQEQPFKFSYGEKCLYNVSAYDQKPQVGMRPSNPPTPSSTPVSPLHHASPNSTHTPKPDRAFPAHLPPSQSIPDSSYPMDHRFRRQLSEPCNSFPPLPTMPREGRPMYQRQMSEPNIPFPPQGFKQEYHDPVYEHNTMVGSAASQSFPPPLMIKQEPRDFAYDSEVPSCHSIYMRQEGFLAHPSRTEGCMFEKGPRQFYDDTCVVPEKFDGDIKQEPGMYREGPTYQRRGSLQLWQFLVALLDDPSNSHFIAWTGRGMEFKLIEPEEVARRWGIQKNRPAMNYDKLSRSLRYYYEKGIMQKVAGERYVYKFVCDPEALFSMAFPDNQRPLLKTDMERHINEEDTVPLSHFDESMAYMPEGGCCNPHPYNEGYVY
# In short: as §1
# [9] = target: T7, ERF (Homo sapiens, UniProt P50548 1-548); details: protein: recombinant; tags: N-terminal GST; dsDNA, one strand shown
# T7 sequence: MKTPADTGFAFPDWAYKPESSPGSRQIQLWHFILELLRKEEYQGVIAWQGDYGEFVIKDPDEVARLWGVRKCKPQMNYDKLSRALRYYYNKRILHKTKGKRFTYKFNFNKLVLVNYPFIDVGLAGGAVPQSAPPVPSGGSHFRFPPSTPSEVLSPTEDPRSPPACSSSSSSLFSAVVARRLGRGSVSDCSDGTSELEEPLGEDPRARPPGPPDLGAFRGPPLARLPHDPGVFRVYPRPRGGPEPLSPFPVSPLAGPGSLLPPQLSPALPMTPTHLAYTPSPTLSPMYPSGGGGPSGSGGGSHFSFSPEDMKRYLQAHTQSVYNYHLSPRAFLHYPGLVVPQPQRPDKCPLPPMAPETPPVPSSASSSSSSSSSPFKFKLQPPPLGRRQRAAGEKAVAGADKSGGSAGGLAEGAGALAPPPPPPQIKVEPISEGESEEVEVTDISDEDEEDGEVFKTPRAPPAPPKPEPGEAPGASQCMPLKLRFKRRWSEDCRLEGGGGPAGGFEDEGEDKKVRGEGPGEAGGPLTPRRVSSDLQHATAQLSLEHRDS
# In short: as §1
# [10] = target: ETV6 (Homo sapiens, UniProt P41212 1-452); details: protein: recombinant; tags: N-terminal GST; dsDNA, one strand shown
# ETV6, sequence (P41212 whole entry): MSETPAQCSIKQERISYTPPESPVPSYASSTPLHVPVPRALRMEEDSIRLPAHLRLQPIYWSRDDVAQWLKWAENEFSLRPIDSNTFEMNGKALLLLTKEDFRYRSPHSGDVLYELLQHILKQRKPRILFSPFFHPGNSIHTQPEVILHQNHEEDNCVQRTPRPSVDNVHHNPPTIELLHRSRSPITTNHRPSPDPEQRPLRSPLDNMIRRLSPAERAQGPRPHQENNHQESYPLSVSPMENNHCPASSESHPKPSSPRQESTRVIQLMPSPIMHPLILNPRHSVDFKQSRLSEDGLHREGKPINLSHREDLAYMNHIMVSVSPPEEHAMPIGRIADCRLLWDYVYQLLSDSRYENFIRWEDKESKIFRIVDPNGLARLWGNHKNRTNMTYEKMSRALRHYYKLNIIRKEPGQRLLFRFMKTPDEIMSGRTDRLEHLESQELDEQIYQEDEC
# In short: as §1
# [11] = target: HSF1 (Homo sapiens, UniProt Q00613 1-529); details: protein: recombinant; tags: N-terminal GST; chain copies: 3; dsDNA, one strand shown
# HSF1, sequence (Q00613 whole entry): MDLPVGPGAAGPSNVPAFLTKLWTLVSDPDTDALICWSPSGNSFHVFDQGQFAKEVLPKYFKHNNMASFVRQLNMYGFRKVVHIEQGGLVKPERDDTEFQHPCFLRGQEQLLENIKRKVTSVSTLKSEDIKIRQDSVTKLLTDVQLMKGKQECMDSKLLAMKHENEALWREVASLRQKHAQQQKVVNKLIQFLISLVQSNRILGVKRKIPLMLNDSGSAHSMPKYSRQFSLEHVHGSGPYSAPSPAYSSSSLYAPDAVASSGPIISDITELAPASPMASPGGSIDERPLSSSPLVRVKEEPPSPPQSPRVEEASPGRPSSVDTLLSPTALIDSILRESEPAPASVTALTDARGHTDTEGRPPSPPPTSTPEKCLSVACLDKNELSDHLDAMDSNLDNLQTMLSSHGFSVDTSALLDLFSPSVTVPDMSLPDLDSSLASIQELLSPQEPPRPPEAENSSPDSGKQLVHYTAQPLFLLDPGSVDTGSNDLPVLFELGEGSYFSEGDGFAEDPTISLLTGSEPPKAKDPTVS
# In short: as §1
# [12] = target: T8, EHF (Homo sapiens, UniProt Q9NZC4 1-300); details: protein: recombinant; tags: N-terminal GST; dsDNA, one strand shown
# T8 sequence: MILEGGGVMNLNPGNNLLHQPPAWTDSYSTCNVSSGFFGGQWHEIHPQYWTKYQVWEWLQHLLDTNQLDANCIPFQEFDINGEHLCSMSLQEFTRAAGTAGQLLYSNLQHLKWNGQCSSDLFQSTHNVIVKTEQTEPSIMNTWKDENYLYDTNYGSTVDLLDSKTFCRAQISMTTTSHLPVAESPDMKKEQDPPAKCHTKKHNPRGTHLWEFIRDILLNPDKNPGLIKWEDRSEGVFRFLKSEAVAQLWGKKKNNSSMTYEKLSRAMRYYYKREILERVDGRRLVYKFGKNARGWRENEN
# In short: as §1
# [13] = target: SPI1 (Homo sapiens, UniProt P17947 1-270); details: protein: recombinant; tags: N-terminal GST; dsDNA, one strand shown
# In short: as §1
# [14] = target: T9, ETV3 (Homo sapiens, UniProt P41162-2 1-143); details: protein: recombinant; tags: N-terminal GST; dsDNA, one strand shown
# T9 sequence: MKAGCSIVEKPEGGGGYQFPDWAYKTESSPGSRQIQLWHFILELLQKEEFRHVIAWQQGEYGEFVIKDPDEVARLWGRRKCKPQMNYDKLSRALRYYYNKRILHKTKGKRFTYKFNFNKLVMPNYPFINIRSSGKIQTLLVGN
# In short: as §1
sequence,measurement,setting,value
GGTCTG,binding signal,[1],"1.03 fold enrichment (6-mer frequency, TF over GST control)"
same,binding signal,[2],"1.11 fold enrichment (6-mer frequency, TF over GST control)"
same,binding signal,[3],"1.02 fold enrichment (6-mer frequency, TF over GST control)"
same,binding signal,[4],"1 fold enrichment (6-mer frequency, TF over GST control)"
same,binding signal,[5],"1.03 fold enrichment (6-mer frequency, TF over GST control)"
same,binding signal,[6],"1.07 fold enrichment (6-mer frequency, TF over GST control)"
same,binding signal,[7],"1.07 fold enrichment (6-mer frequency, TF over GST control)"
same,binding signal,[8],"1.07 fold enrichment (6-mer frequency, TF over GST control)"
same,binding signal,[9],"1.09 fold enrichment (6-mer frequency, TF over GST control)"
same,binding signal,[10],"1.02 fold enrichment (6-mer frequency, TF over GST control)"
ATCGAG,binding signal,[11],"1.49 fold enrichment (6-mer frequency, TF over GST control)"
CATTGG,binding signal,[1],"1.05 fold enrichment (6-mer frequency, TF over GST control)"
same,binding signal,[3],"1 fold enrichment (6-mer frequency, TF over GST control)"
same,binding signal,[12],"1 fold enrichment (6-mer frequency, TF over GST control)"
same,binding signal,[9],"1.05 fold enrichment (6-mer frequency, TF over GST control)"
GTGCGC,binding signal,[1],"1.02 fold enrichment (6-mer frequency, TF over GST control)"
same,binding signal,[13],"1.02 fold enrichment (6-mer frequency, TF over GST control)"
same,binding signal,[6],"1.15 fold enrichment (6-mer frequency, TF over GST control)"
same,binding signal,[7],"1.02 fold enrichment (6-mer frequency, TF over GST control)"
same,binding signal,[14],"1.04 fold enrichment (6-mer frequency, TF over GST control)"
same,binding signal,[10],"1.03 fold enrichment (6-mer frequency, TF over GST control)"
